Measured values from PubChem BioAssay (NCI).
This is part of a sample that, as a whole, favours compounds with a hit. Of some 79,000 tested, about 15% had one in any assay. Active and inactive are the calls of the source. Rule as the data show it: active = growth inhibition above about 70%; inactive = the rest.

Experiments:
[1] = NCI Yeast Anticancer Drug Screen. Data for the rad52 strain (AID 147);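 also: 0% = growth of vehicle-treated control cultures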; conditions: S. cerevisiae rad52 mutant growth inhibition, hits give high values
Method in brief: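 The repair-mutant yeast strain was incubated with compounds, then growth was read and inhibition derived relative to vehicle.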

[2] = NCI Yeast Anticancer Drug Screen. Data for the wt1 strain (AID 149);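 also: 0% = growth of vehicle-treated wt1 cultures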; conditions: S. cerevisiae wt1 strain (SPY 50644) growth inhibition, hits give high values
Method in brief: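 wt1 yeast, compound-treated; % growth inhibition vs vehicle control.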

[3] = NCI Yeast Anticancer Drug Screen. Data for the rad50 strain (AID 155);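 also: 0% = growth of vehicle-only cultures of the same strain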; conditions: S. cerevisiae rad50 strain growth inhibition, hits give high values
Method in brief: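 Genetically altered yeast (DNA repair pathway); compound treatment; growth inhibition vs vehicle ctrl.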

[4] = NCI Yeast Anticancer Drug Screen. Data for the mec2-1 strain (AID 157); conditions: S. cerevisiae mec2-1 strain, hits give high values
Method in brief: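 Mutant yeast (mec2-1) grown with compound; growth inhibition relative to vehicle control reported.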

[5] = NCI Yeast Anticancer Drug Screen. Data for the sgs1 mgt1 strain (AID 161);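 also: 0% = growth of cultures given vehicle only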; conditions: S. cerevisiae sgs1 mgt1 strain, hits give high values
Method in brief: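 Compounds are added to genetically altered yeast, and growth is compared with cultures given vehicle alone to give percent inhibition.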

[6] = NCI Yeast Anticancer Drug Screen. Data for the CLN2oe strain (AID 163);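 also: 0% = growth of vehicle-only control cultures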; conditions: S. cerevisiae CLN2oe strain, hits give high values
Method in brief: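 Compounds are applied to yeast harbouring a defined cell-cycle control change; reduced growth compared with vehicle-treated controls gives the value.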

[7] = NCI Yeast Anticancer Drug Screen. Data for the cln2 rad14 strain (AID 165);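 also: 0% = growth equal to vehicle treated cultures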; conditions: S. cerevisiae cln2 rad14 strain, hits give high values
Method in brief: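 Readout is yeast growth inhibition versus vehicle-treated controls, using a strain with cln2 and rad14 alterations exposed to compound.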

[8] = NCI Yeast Anticancer Drug Screen. Data for the bub3 strain (AID 167); conditions: S. cerevisiae bub3 mutant strain, hits give high values
Method in brief: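 Yeast carrying a defined mutation is treated with each compound, and growth is compared with that of vehicle-exposed cells to give inhibition.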

[9] = NCI Yeast Anticancer Drug Screen. Data for the wt2 strain (AID 169);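 also: 0% = growth of vehicle-treated yeast cultures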; conditions: S. cerevisiae wt2 strain growth inhibition, hits give high values
Method in brief: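 Against vehicle-treated controls, the growth of yeast exposed to each compound was compared, and the inhibition was recorded.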

[10] = NCI Yeast Anticancer Drug Screen. Data for the mlh1 strain (AID 171);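 also: 0% = growth of vehicle-treated control cultures of the same strain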; conditions: S. cerevisiae mlh1 strain growth inhibition, hits give high values
Method in brief: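 Measured: yeast growth. Reference: vehicle-treated controls. Organism: strain with a defined alteration affecting DNA damage repair or cell cycle control, treated with compound.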

[11] = NCI Yeast Anticancer Drug Screen. Data for the mlh1 rad18 strain (AID 175); conditions: S. cerevisiae mlh1 rad18 strain growth inhibition, hits give high values
Method in brief: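 Genetically defined yeast (DNA repair-deficient) exposed to compounds; growth inhibition determined relative to vehicle.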

[12] = NCI Yeast Anticancer Drug Screen. Data for the rad18 strain (AID 177); conditions: S. cerevisiae rad18 mutant growth inhibition, hits give high values
Method in brief: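 Vehicle-treated cultures served as the baseline for scoring compound-induced growth inhibition in DNA-repair-mutant yeast.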

[13] = at 5.0 µM (retest, dose inferred, filed as 0.5)
[14] = at 50.0 µM (retest, dose inferred, filed as 5.0)

Measured: growth inhibition

CCN(CC)N=Nc1c(C(N)=O)n[nH]c1C
active: [1]; at 100.0 µM 93% | [3]; at 50.0 µM 85.3% | [3]; at 100.0 µM 92% | [12]; at 100.0 µM 83%
inactive: [1]; at 1.2 µM 0% | [1]; at 3.7 µM -3% | [1]; at 11.0 µM 8% | [1]; at 33.0 µM 47% | [2]; at 1.2 µM -6% | [2]; at 3.7 µM -5% | [2]; at 11.0 µM -7% | [2]; at 33.0 µM -5% | [2]; at 100.0 µM 0% | [3]; at 1.2 µM -10% | [3]; at 3.7 µM -8% | [3]; [13] -138% | [3]; at 11.0 µM 9% | [3]; at 33.0 µM 54% | [3]; [14] 56% | [4]; at 1.2 µM 2% | [4]; at 3.7 µM 1% | [4]; [13] -46% | [4]; at 11.0 µM 8% | [4]; at 33.0 µM 2% | [4]; [14] -40% | [4]; at 50.0 µM 15.8% | [4]; at 100.0 µM 27% | [5]; [13] -62% | [5]; [14] -35% | [5]; at 50.0 µM -0.05% | [6]; at 1.2 µM -5% | [6]; at 3.7 µM 1% | [6]; at 11.0 µM 0% | [6]; at 33.0 µM 0% | [6]; at 100.0 µM 4% | [7]; [13] -55% | [7]; [14] -63% | [7]; at 50.0 µM -29.2% | [8]; at 1.2 µM -15% | [8]; at 3.7 µM -12% | [8]; [13] -65% | [8]; at 11.0 µM -9% | [8]; at 33.0 µM -9% | [8]; [14] -84% | [8]; at 50.0 µM -22.8% | [8]; at 100.0 µM -2% | [9]; at 1.2 µM -1% | [9]; at 3.7 µM 0% | [9]; at 11.0 µM -1% | [9]; at 33.0 µM -1% | [9]; at 100.0 µM 2% | [10]; at 1.2 µM 6% | [10]; at 3.7 µM -6% | [10]; at 11.0 µM -5% | [10]; at 33.0 µM -2% | [10]; at 100.0 µM -3% | [11]; [13] -124% | [11]; [14] -75% | [11]; at 50.0 µM 40.4% | [12]; at 1.2 µM -2% | [12]; at 3.7 µM 0% | [12]; at 11.0 µM 6% | [12]; at 33.0 µM 23%
